This is an account of results in PubChem BioAssay (NCATS).

Experiment [1] is described as follows: Primary qHTS for small molecule stabilizers of the endoplasmic reticulum resident proteome: Secreted ER Calcium Modulated Protein (SERCaMP) assay (AID 1508630). Particulars: SH-SY5Y GLuc-SERCaMP (Gaussia luciferase released on ER calcium loss) secretion, thapsigargin, luminescence; series mostly up to 38.4 µM. In short, it runs like this:
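The SH-SY5Y reporter protocol was run at 3 concentrations up to 38.3 uM (primary) or 11 concentrations (follow-up): 16 h compound, 100 nM thapsigargin for 4 h, then extracellular luciferase luminescence.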

Experiment [2] deals with Cytochrome P450 2D6 (Homo sapiens) (UniProt P10635). Description: Cytochrome P450 family 2 subfamily D member 6 (CYP2D6) small molecule antagonists: luciferase biochemical (cell-free) qHTS assay (AID 1645840; active means well fitted curve in the direction sought with a large enough effect in the repeat runs; an effect the other way counts as inactive or inconclusive; further: nearly all actives have a fitted effect of over 55% in size; further: potency means the concentration at half of the fitted maximal effect). Particulars: P450-Glo CYP2D6 enzyme, luciferin luminescence, 1 h; series mostly up to 57.4 µM. In short, it runs like this:
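P450-Glo CYP2D6 system: proluciferin substrate converted by enzyme to luciferin, read by luminescence proportional to activity. Enzyme-substrate mix with compound 10 min at room temperature, then NADPH regeneration 1 h before detection reagent.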
On the technique in general: Quantitative high-throughput screening tests each substance at several concentrations.

Experiment [3] has as its target Cytochrome P450 2C9 (Homo sapiens) (UniProt P11712). Kind of experiment: Cytochrome P450 family 2 subfamily C member 9 (CYP2C9) small molecule antagonists: luciferase biochemical (cell-free) qHTS assay (AID 1645842; active means well fitted curve in the direction sought with a large enough effect in the repeat runs; an effect the other way counts as inactive or inconclusive; further: nearly all actives have a fitted effect of over 55% in size; further: potency means the concentration at half of the fitted maximal effect). Particulars: P450-Glo CYP2C9 enzyme assay, luciferin luminescence; series mostly up to 57.4 µM. Put shortly: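 P450-Glo CYP2C9 system: proluciferin substrate with enzyme in mix containing 0.4% BSA, 10 min at room temperature, then NADPH regeneration solution added and incubated 1 h at 37C. Detection reagent stopped reaction; luminescence read after 20 min as RLU.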

The nature of experiment [4]: Primary qHTS for inhibitors of nuclear receptor binding SET domain protein 2 (NSD2) in an isogenic RCH-ACV NSD2 p.E1099K mutant (9B) (AID 1645876). Further: nearly all actives have a fitted effect of over 70% in size. Further: potency means the concentration at half of the fitted maximal effect. Particulars: RCH-ACV NSD2 E1099K (9B) viability, CellTiter-Glo, 72 h; series mostly up to 44.9 µM.
Experiment [5] is described as follows: Primary qHTS for inhibitors of nuclear receptor binding SET domain protein 2 (NSD2) in an RCH-ACV wild type WT cells (2C) (AID 1645877). Further: potency means the concentration at half of the fitted maximal effect; nearly all actives have a fitted effect of over 70% in size. The conditions noted are these: RCH-ACV (leukaemia line) NSD2 WT (2C) viability, CellTiter-Glo, 72 h; series mostly up to 44.9 µM.

Values joined by “and” are separate entries in the source; they are usually repeats but may differ in a detail not shown here. Identical values can stand only once. Records with an inconclusive call do not appear. Active and inactive are the calls of the source. Unless noted, the call rests on the fitted dose curve; in most records, active means well fitted curve in the direction sought with a large enough effect; inconclusive means small, poorly fitted or top-dose-only effect, or another doubt; inactive means no such curve, though single readings can be large; an effect the other way counts as inactive or inconclusive.

Cytochrome P450 2D6 (Homo sapiens), sequence (P10635 whole entry, looked up): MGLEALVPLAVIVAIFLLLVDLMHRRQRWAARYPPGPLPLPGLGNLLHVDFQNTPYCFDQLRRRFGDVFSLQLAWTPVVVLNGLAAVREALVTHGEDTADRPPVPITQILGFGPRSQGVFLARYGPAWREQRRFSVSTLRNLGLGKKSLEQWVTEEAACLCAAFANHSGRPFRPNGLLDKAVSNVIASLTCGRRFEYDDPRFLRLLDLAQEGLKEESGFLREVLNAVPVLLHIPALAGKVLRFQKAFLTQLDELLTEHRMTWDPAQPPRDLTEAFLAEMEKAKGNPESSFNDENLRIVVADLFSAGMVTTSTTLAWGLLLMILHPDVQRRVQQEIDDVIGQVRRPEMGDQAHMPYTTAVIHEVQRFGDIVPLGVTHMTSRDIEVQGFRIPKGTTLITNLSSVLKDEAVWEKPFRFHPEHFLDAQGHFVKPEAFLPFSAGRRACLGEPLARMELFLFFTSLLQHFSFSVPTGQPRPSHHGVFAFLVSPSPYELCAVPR
Cytochrome P450 2C9 (Homo sapiens), sequence (P11712 whole entry, looked up): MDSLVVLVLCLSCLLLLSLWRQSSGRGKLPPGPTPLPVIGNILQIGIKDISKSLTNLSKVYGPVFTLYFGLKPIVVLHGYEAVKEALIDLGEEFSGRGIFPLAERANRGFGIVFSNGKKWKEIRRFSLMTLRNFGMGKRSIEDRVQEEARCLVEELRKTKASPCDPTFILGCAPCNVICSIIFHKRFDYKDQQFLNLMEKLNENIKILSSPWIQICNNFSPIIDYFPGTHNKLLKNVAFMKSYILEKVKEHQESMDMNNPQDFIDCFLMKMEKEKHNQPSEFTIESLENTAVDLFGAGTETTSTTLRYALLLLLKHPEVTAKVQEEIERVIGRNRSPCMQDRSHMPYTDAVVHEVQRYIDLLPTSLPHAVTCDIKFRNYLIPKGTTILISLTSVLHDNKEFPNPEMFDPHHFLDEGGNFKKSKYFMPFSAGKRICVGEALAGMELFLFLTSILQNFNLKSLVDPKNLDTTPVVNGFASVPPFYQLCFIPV

On to `Cc1ccc(C(=O)Nc2ccc(CN3CCN(C)CC3)c(C(F)(F)F)c2)cc1C#Cc1cnc2cccnn12`, for which the Potency result in experiment [1] was “inactive”. The Potency in experiment [2] is 16.9 µM (active); in experiment [3], 12 µM (active); in experiment [4], 29 nM (active) and 186 nM (active); in experiment [5] it was 91.6 nM (active) and 209 nM (active).

For `O=C(O)C1(Cc2cccc(Nc3nccs3)n2)CCC(Oc2cccc(Cl)c2F)CC1` (centres undefined), the Potency result in experiment [1] and in experiment [2] was “inactive” each time. In addition, the Potency is 7.56 µM (active) in experiment [3]; 1.45 µM (active) in experiment [4]; 2.58 µM (active) and 3.72 µM (active) in experiment [5].

In the case of `Cc1cc(Nc2nc(N[C@@H](C)c3ccc(F)cc3)c(C#N)cc2F)n[nH]1`, in experiment [1], the Potency entry is “inactive”. Besides, the Potency in experiment [2] is 26.8 µM (active); in experiment [3] it was 1.9 µM (active); in experiment [4], 578 nM (active) and 934 nM (active); in experiment [5] it was 578 nM (active) and 742 nM (active).

Regarding `COC(=O)c1ccc2c(C(=Nc3ccc(N(C)C(=O)CN4CCN(C)CC4)cc3)c3ccccc3)c(O)[nH]c2c1`, the Potency result in experiment [1], in experiment [2] and in experiment [3] was “inactive” each time. Also, the Potency in experiment [4] was 1.83 µM (active) and 2.63 µM (active); in experiment [5] it was 2.3 µM (active) and 3.32 µM (active).

In the case of `CN(C)Cc1c(C(=O)NCCOc2ccc(C(=O)NO)cc2)oc2ccccc12`, the Potency result in experiment [1] and in experiment [3] was “inactive” throughout. In addition, the Potency in experiment [2] was 1.69 µM (active); in experiment [4] it was 515 nM (active) and 332 nM (active); in experiment [5], 515 nM (active) and 296 nM (active).

As to `O=C(O)Cn1nnc(-c2cc(N3CCC(Oc4cc(F)ccc4Br)CC3)no2)n1`, the Potency result in experiment [1], in experiment [2] and in experiment [4] was “inactive” throughout. Moreover, in experiment [3], the Potency is 13.5 µM (active).

In the case of `COc1ccc(C(=O)CC2(O)C(=O)Nc3c(Cl)ccc(Cl)c32)cc1` (centres undefined), the Potency entry in experiment [1] and in experiment [2] was “inactive” each time. For the same compound, the Potency was 16.9 µM (active) and 15.1 µM (active) in experiment [3]; 2.58 µM (active) in experiment [4]; 1.83 µM (active) in experiment [5].
